This is a sample that favours compounds with a hit; in the whole collection about 21% have one here.
Pf growth 48h = Primary qHTS for delayed death inhibitors of the malarial parasite plastid, 48 hour incubation; P. falciparum luciferase growth in erythrocytes, 48 h; Potency, µM (top dose mostly 28.7 µM), most hits filed as inhibitors; 310,000 compounds, 5.9% hits
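A one-generation exposure of luciferase-tagged malaria parasites in RPMI 1640/Albumax erythrocyte culture, 37 C and 5% CO2. Inhibition is inferred from decreased luminescence after adding detection reagent.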
CHX counter = Cycloheximide Counterscreen for Small Molecule Inhibitors of Shiga Toxin. cell reporter, cycloheximide protein synthesis inhibition counterscreen. max response, %. 300,000 compounds, 12% hits. AID 2314, 2010; in the data active = max response mostly above about 13%, no sharp cut-off; inactive = mostly below about 14%; also: read at 38.3 µM for the half of the compounds with a filed dose
Pf growth 96h = Primary qHTS for delayed death inhibitors of the malarial parasite plastid, 96 hour incubation; 320,000 compounds, 6.9% hits; P. falciparum luciferase reporter growth, 96 h; Potency, µM (doses to about 28.7 µM), most hits filed as inhibitors
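Two-generation exposure (96 h) targets delayed-death phenotype. Reporter parasites carrying integrated firefly luciferase, in red cells at 2% hematocrit and 0.05% parasitemia final, kept at 37 C, 5% CO2; luminescence loss indicates inhibition.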
HCMV antiviral = qHTS Assay for inhibitors of the human cytomegalovirus (HCMV); HFF cells, HCMV-luciferase reporter, 72 h; active compounds read low; activity change, negative = inhibition, % at 57.5 µM; 410,000 compounds, 4.5% hits; in the data active = activity change below about -60%; inconclusive = no clear call, values can overlap the other calls; inactive = above about -39%
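After 16 h attachment at 37C, HFF cells received test compound and HCMV-luciferase (1 PFU/cell); reporter luminescence read 72 h later, data normalized against buffer-only and known inhibitor Salinomycin.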
HCV inhibitor = qHTS Assay for Inhibitors of Hepatitis C Virus (HCV). Potency, µM (top dose mostly 41.8 µM), actives largely listed as inhibitors. 340,000 compounds, 3.4% hits. Huh7.5.1 HCVcc-Cre infection, luciferase reporter, 44 h
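1,000 cells/well; 4 h culture; + compound; + HCVcc-Cre (~0.5 moi); 44 h; luciferase substrate, RT 15 min; read 15 sec.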
Shiga inhibitor = A qHTS for Small Molecule Inhibitors of Shiga Toxin; Vero cells, Shiga toxin protein synthesis inhibition reporter; inhibition, % at 38.7 µM; 290,000 compounds, 9.2% hits; in the data active = inhibition mostly above about 28%, no sharp cut-off; inactive = mostly below about 43%
Each line names hits and unclear results; the compound was inactive in the other large screens. Unless noted, calls follow the shape of the dose curve; as a rule, active = well fitted inhibition curve with a large enough effect; inconclusive = small, poorly fitted or top-dose-only effect, or another doubt; inactive = no such curve, though single readings can be large or run the other way.

Cc1nc(SCc2ccccc2)n[nH]1	CHX counter 13
O=C(/C=C/c1ccc(Cl)cc1)N(Cc1ccccc1)c1ccccn1	Pf growth 48h inconclusive, CHX counter 21.1, Shiga inhibitor 106.8
O=C(Nc1ccccc1)OCCOc1ccccc1Br	CHX counter 35, Pf growth 96h inconclusive, Shiga inhibitor 28
Cc1ccn2cc(-c3cc4ccccc4oc3=O)nc2c1	CHX counter 44, Shiga inhibitor 76
CCOC(=O)c1c(NC(=O)CC)sc(C(=O)N2CCCCC2)c1C	Pf growth 96h 13.1µM (no result: Pf growth 48h)
O=C(NCc1cccs1)c1nc(-c2cccs2)no1	CHX counter 21, HCV inhibitor inconclusive, Shiga inhibitor 66
O=C(/C=C/Nc1ccc(F)cc1F)c1cccs1	CHX counter 46, Pf growth 96h inconclusive, Shiga inhibitor 49
Cc1cccc(NC(=O)COC(=O)c2cccc3c2C(=O)c2ccccc2C3=O)c1C	Pf growth 96h 10µM, HCV inhibitor inconclusive
Cn1c(N)c(C(=O)N/N=C/c2ccccc2)sc1=S	none
c1ccc2sc(-c3ccc4c(c3)OCO4)nc2c1	CHX counter 34, HCV inhibitor inconclusive, Shiga inhibitor 52 (no result: HCMV antiviral)
COc1cc(N(Cc2ccccc2)Cc2ccccc2)c2ncn(C(C)C)c2c1	Pf growth 48h 5.86µM, Pf growth 96h 7.38µM, HCMV antiviral -87.1, HCV inhibitor 11.2µM (no result: CHX counter, Shiga inhibitor)
CCc1ccccc1NC(=O)c1sc2nc3n(c(=O)c2c1C)CCC3	none (no result: Pf growth 48h, CHX counter, Pf growth 96h, HCV inhibitor, Shiga inhibitor)
CC1CCN(C(c2cccs2)c2nnnn2Cc2ccccc2)CC1 (stereo not given)	Pf growth 96h 2.62µM, HCMV antiviral inconclusive (no result: Pf growth 48h)
Fc1ccccc1N1CCN(C(c2cccs2)c2nnnn2CCc2ccccc2)CC1 (stereo not given)	Pf growth 48h 8.28µM, Pf growth 96h inconclusive, HCV inhibitor inconclusive
COC(=O)C1=C(C)N(C(C)C)C(=O)C1(NC(=O)c1ccc(C(C)(C)C)cc1)C(F)(F)F (stereo not given)	none (no result: Pf growth 48h, CHX counter, Pf growth 96h, HCV inhibitor, Shiga inhibitor)
CCN(CC)CCNc1nc(-n2nc(C)cc2C)nc2sc3c(c12)CC(C)(C)OC3	Pf growth 48h inconclusive, CHX counter 11.8, Pf growth 96h inconclusive, HCMV antiviral -64.2, HCV inhibitor 11.2µM
Cc1ccc(S(=O)(=O)Nc2ccc(NC(=O)c3cccs3)cc2)cc1	Pf growth 48h inconclusive, HCV inhibitor inconclusive
CCOc1cc(CNc2ncn[nH]2)ccc1OCC(=O)NC(C)(C)C	none
CCOc1ccccc1N1CCN(C(=O)c2ccccc2SCC(=O)N2CCCC2)CC1	Pf growth 48h inconclusive, CHX counter 15.2, Pf growth 96h 13.1µM, Shiga inhibitor 27.5
CC1CN(C(=O)CCC(=O)NCc2cccs2)c2ccccc2O1 (stereo not given)	none (no result: Pf growth 48h, CHX counter, Pf growth 96h, HCV inhibitor, Shiga inhibitor)
COc1ccccc1-c1oc2ccccc2c1C#CCO	none (no result: Pf growth 48h, CHX counter, Pf growth 96h, Shiga inhibitor)
O=S(=O)(N[C@H](CO)Cc1ccccc1)c1ccc(Br)cc1F	HCV inhibitor inconclusive (no result: Pf growth 48h, CHX counter, Pf growth 96h, Shiga inhibitor)
COc1ccc(NC(=O)CN(C)CC(=O)c2c(C)[nH]c3ccccc23)cc1	Pf growth 48h inconclusive, Pf growth 96h 11.7µM (no result: CHX counter, Shiga inhibitor)
CCc1nc2ccc(C(=O)NCCOc3ccc(OC)cc3)cn2c1N(CC)CCOC	none (no result: Pf growth 48h, CHX counter, Pf growth 96h, HCV inhibitor, Shiga inhibitor)
CCN(C(=O)C1CCN(S(=O)(=O)c2ccc3c(c2)CCCN3C(C)=O)CC1)c1cccc(C)c1	none (no result: Pf growth 48h, CHX counter, Pf growth 96h, HCV inhibitor, Shiga inhibitor)
O=C(CCN1C(=O)C2CC=CCC2C1=O)OCC(=O)c1ccc(F)cc1 (stereo not given)	HCMV antiviral -75.9 (no result: Pf growth 48h, CHX counter, Pf growth 96h, Shiga inhibitor)
CCOc1ccc(NC(=O)CN2C(=O)C(c3ccc(Cl)cc3)=NC2(C)C)cc1	none (no result: Pf growth 48h, CHX counter, Pf growth 96h, HCV inhibitor, Shiga inhibitor)
CC(=O)N1CCc2cc(S(=O)(=O)NC(Cc3ccccc3)C(=O)Nc3ccc(C)cc3C)ccc21 (stereo not given)	none (no result: Pf growth 48h, CHX counter, Pf growth 96h, HCV inhibitor, Shiga inhibitor)
COc1ccc(CCNC(=O)CN(c2cc(C(F)(F)F)ccc2Cl)S(C)(=O)=O)cc1	none (no result: Pf growth 48h, CHX counter, Pf growth 96h, HCV inhibitor, Shiga inhibitor)
O=C(Nc1ccc2c(c1)OCCO2)C(C1CC1)n1c(=O)c(-c2ccccc2)nc2ccccc21 (stereo not given)	none (no result: Pf growth 48h, CHX counter, Pf growth 96h, HCV inhibitor, Shiga inhibitor)
O=C(/C=C/c1cccc(Cl)c1)Nc1ncccn1	Pf growth 96h inconclusive, Shiga inhibitor 54.6
COc1ccccc1/C=C(\C)C(=O)c1c(C)cc(C)[nH]c1=O	none
C=CCN(CC=C)C(=O)Nc1ccc2nc(C)sc2c1	Pf growth 96h inconclusive
Cc1ccc(-c2nn(-c3ccccc3)cc2CN(Cc2ccccc2)C(=O)c2ccco2)o1	Pf growth 96h 12µM, HCMV antiviral -76, HCV inhibitor 10µM (no result: Pf growth 48h)
COc1ccc(NC(=O)c2cc3ccc(O)cc3o/c2=N\O)cc1	CHX counter 15, HCV inhibitor 22µM
COc1ccc2sc(-c3ccccc3OC)c(-c3ccc(OCCN(C)C)cc3)c2c1	HCV inhibitor 10µM (no result: Pf growth 48h, CHX counter, Pf growth 96h, Shiga inhibitor)
CC(C)[C@H](NC(=O)c1cccc(S(=O)(=O)N2CCOCC2)c1)C(=O)OCC(=O)Nc1cccc(Br)c1	HCMV antiviral inconclusive (no result: Pf growth 48h, CHX counter, Pf growth 96h, Shiga inhibitor)
Cc1nnc(N/N=C/c2ccco2)n1N	none
COc1ccc(C2c3c(n(C)c4ccccc34)C(=O)N2CC(=O)Nc2cc(Cl)ccc2C)cc1 (stereo not given)	none (no result: Pf growth 48h, CHX counter, Pf growth 96h, HCV inhibitor, Shiga inhibitor)
Cc1ccc(CN2CCSc3ccc(C(=O)NCc4ccc(OC(C)C)cc4)cc32)cc1	none (no result: Pf growth 48h, CHX counter, Pf growth 96h, HCV inhibitor, Shiga inhibitor)
c1nc(N2CCC3(CC2)OCCO3)c2c3c(sc2n1)CCCC3	Pf growth 48h inconclusive, Pf growth 96h inconclusive, HCMV antiviral inconclusive
Cc1ccc2c(c1)nnn2C1CCN(CC(=O)c2ccc(Cl)cc2)CC1	Pf growth 48h inconclusive

Screens: PubChem, National Center for Advancing Translational Sciences (NCATS)
